Measured values from PubChem BioAssay (NCI).
The panel holds about 79,000 compounds, 15% with a hit somewhere; the sample as a whole holds those more often. Values without a mark were called inactive. Activity calls are given as the source filed them. Rule as the data show it: active = growth inhibition above about 70%; inactive = the rest.

Assays:
[1] = NCI Yeast Anticancer Drug Screen. Data for the rad50 strain (AID 155);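 also: 0% = growth of vehicle-only cultures of the same strain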; conditions: S. cerevisiae rad50 strain growth inhibition, hits give high values
Procedure, shortened: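 Cells are treated with compound, grown, and their growth is then scored against vehicle-only cultures of the same repair-deficient yeast strain.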

[2] = NCI Yeast Anticancer Drug Screen. Data for the mec2-1 strain (AID 157); conditions: S. cerevisiae mec2-1 strain, hits give high values
Procedure, shortened: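 Vehicle-treated cultures served as reference for growth inhibition of compound-exposed mec2-1 yeast.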

[3] = NCI Yeast Anticancer Drug Screen. Data for the sgs1 mgt1 strain (AID 161);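 also: 0% = growth of cultures given vehicle only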; conditions: S. cerevisiae sgs1 mgt1 strain, hits give high values
Procedure, shortened: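 Mutant yeast exposed to compound; growth scored against vehicle-only wells.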

[4] = NCI Yeast Anticancer Drug Screen. Data for the cln2 rad14 strain (AID 165);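 also: 0% = growth equal to vehicle treated cultures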; conditions: S. cerevisiae cln2 rad14 strain, hits give high values
Procedure, shortened: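 Each compound was tested on cln2 rad14 yeast. Inhibition of growth was calculated against vehicle-exposed controls.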

[5] = NCI Yeast Anticancer Drug Screen. Data for the bub3 strain (AID 167); conditions: S. cerevisiae bub3 mutant strain, hits give high values
Procedure, shortened: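 Part of a panel of yeast mutants defective in DNA damage repair or cell cycle regulation. Each strain is grown with compound, and inhibition is calculated relative to solvent-treated cultures.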

[6] = NCI Yeast Anticancer Drug Screen. Data for the mlh1 rad18 strain (AID 175); conditions: S. cerevisiae mlh1 rad18 strain growth inhibition, hits give high values
Procedure, shortened: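 Vehicle-treated cultures served as the reference for growth inhibition in a yeast strain carrying DNA damage repair alterations exposed to each compound.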

[7] = at 5.0 µM (retest, dose inferred, filed as 0.5)
[8] = at 50.0 µM (retest, dose inferred, filed as 5.0)

## CNC(=S)N(C)C(=S)Nn1c(=O)c(C)nn(C)c1=S
[1]; [7]
  growth inhibition: -24%
[1]; [8]
  growth inhibition: 59%
[1]; at 50.0 µM
  growth inhibition: 70.8% (active)
[2]; [7]
  growth inhibition: -23%
[2]; [8]
  growth inhibition: 96% (active)
[2]; at 50.0 µM
  growth inhibition: 79.7% (active)
[3]; [7]
  growth inhibition: -19%
[3]; [8]
  growth inhibition: 50%
[3]; at 50.0 µM
  growth inhibition: 87% (active)
[4]; [7]
  growth inhibition: -3%
[4]; [8]
  growth inhibition: 66%
[4]; at 50.0 µM
  growth inhibition: 57.9%
[5]; [7]
  growth inhibition: -18%
[5]; [8]
  growth inhibition: 77% (active)
[5]; at 50.0 µM
  growth inhibition: 78.4% (active)
[6]; [7]
  growth inhibition: -27%
[6]; [8]
  growth inhibition: 97% (active)
[6]; at 50.0 µM
  growth inhibition: 72.5% (active)

## CN(NC(=O)/C(=C\c1ccco1)NC(=O)c1ccccc1)c1cn[nH]c(=O)c1Cl
[1]; [7]
  growth inhibition: 9%
[1]; [8]
  growth inhibition: 36%
[1]; at 50.0 µM
  growth inhibition: 86.2% (active)
[2]; [7]
  growth inhibition: -9%
[2]; [8]
  growth inhibition: 13%
[2]; at 50.0 µM
  growth inhibition: 83.4% (active)
[3]; [7]
  growth inhibition: -2%
[3]; [8]
  growth inhibition: 6%
[3]; at 50.0 µM
  growth inhibition: 87.8% (active)
[4]; [7]
  growth inhibition: 7%
[4]; [8]
  growth inhibition: 13%
[4]; at 50.0 µM
  growth inhibition: 62.7%
[5]; [7]
  growth inhibition: -10%
[5]; [8]
  growth inhibition: 27%
[5]; at 50.0 µM
  growth inhibition: 90.6% (active)
[6]; [7]
  growth inhibition: -6%
[6]; [8]
  growth inhibition: 47%
[6]; at 50.0 µM
  growth inhibition: 93.5% (active)

## CCCOC(=O)CSC#N
[1]; [7]
  growth inhibition: 39%
[1]; [8]
  growth inhibition: 97% (active)
[1]; at 50.0 µM
  growth inhibition: 97.9% (active)
[2]; [7]
  growth inhibition: 33%
[2]; [8]
  growth inhibition: 98% (active)
[2]; at 50.0 µM
  growth inhibition: 98% (active)
[3]; [7]
  growth inhibition: 56%
[3]; [8]
  growth inhibition: 98% (active)
[3]; at 50.0 µM
  growth inhibition: 98.2% (active)
[4]; [7]
  growth inhibition: 28%
[4]; [8]
  growth inhibition: 95% (active)
[4]; at 50.0 µM
  growth inhibition: 97.8% (active)
[5]; [7]
  growth inhibition: 33%
[5]; [8]
  growth inhibition: 98% (active)
[5]; at 50.0 µM
  growth inhibition: 97.8% (active)
[6]; [7]
  growth inhibition: 41%
[6]; [8]
  growth inhibition: 98% (active)
[6]; at 50.0 µM
  growth inhibition: 98% (active)

## N#CSCC(=O)c1ccc2ccccc2c1
[1]; [7]
  growth inhibition: 67%
[1]; [8]
  growth inhibition: 99% (active)
[1]; at 50.0 µM
  growth inhibition: 90.8% (active)
[2]; [7]
  growth inhibition: 71% (active)
[2]; [8]
  growth inhibition: 99% (active)
[2]; at 50.0 µM
  growth inhibition: 92.1% (active)
[3]; [7]
  growth inhibition: 97% (active)
[3]; [8]
  growth inhibition: 99% (active)
[3]; at 50.0 µM
  growth inhibition: 93.5% (active)
[4]; [7]
  growth inhibition: 68%
[4]; [8]
  growth inhibition: 98% (active)
[4]; at 50.0 µM
  growth inhibition: 91% (active)
[5]; [7]
  growth inhibition: 97% (active)
[5]; [8]
  growth inhibition: 98% (active)
[5]; at 50.0 µM
  growth inhibition: 90.5% (active)
[6]; [7]
  growth inhibition: 57%
[6]; [8]
  growth inhibition: 99% (active)
[6]; at 50.0 µM
  growth inhibition: 91.3% (active)

## COC(=O)/C(C#N)=C1\NC(=O)CC(c2ccccc2)C1C#N (stereo not given)
[1]; [7]
  growth inhibition: 12%
[1]; [8]
  growth inhibition: 20%
[1]; at 50.0 µM
  growth inhibition: -25.2%
[2]; [7]
  growth inhibition: 9%
[2]; [8]
  growth inhibition: 16%
[2]; at 50.0 µM
  growth inhibition: -27.1%
[3]; [7]
  growth inhibition: 21%
[3]; [8]
  growth inhibition: 20%
[3]; at 50.0 µM
  growth inhibition: 9.25%
[4]; [7]
  growth inhibition: 5%
[4]; [8]
  growth inhibition: 19%
[4]; at 50.0 µM
  growth inhibition: -1.3%
[5]; [7]
  growth inhibition: 10%
[5]; [8]
  growth inhibition: 13%
[5]; at 50.0 µM
  growth inhibition: -0.9%
[6]; [7]
  growth inhibition: 23%
[6]; [8]
  growth inhibition: 18%
[6]; at 50.0 µM
  growth inhibition: -16.7%

## CC1COC(c2cn[nH]c2C(N)=O)C1O (stereo not given)
[1]; [7]
  growth inhibition: -7%
[1]; [8]
  growth inhibition: 13%
[1]; at 50.0 µM
  growth inhibition: -0.5%
[2]; [7]
  growth inhibition: 5%
[2]; [8]
  growth inhibition: 15%
[2]; at 50.0 µM
  growth inhibition: 21%
[3]; [7]
  growth inhibition: 7%
[3]; [8]
  growth inhibition: 14%
[3]; at 50.0 µM
  growth inhibition: -6.4%
[4]; [7]
  growth inhibition: -33%
[4]; [8]
  growth inhibition: -18%
[4]; at 50.0 µM
  growth inhibition: 39.4%
[5]; [7]
  growth inhibition: 4%
[5]; [8]
  growth inhibition: 24%
[5]; at 50.0 µM
  growth inhibition: 0.85%
[6]; [7]
  growth inhibition: 3%
[6]; [8]
  growth inhibition: 16%
[6]; at 50.0 µM
  growth inhibition: 7.65%

## O=S1(=O)C(Br)=Cc2ccccc21
[1]; [7]
  growth inhibition: 16%
[1]; [8]
  growth inhibition: 99% (active)
[1]; at 50.0 µM
  growth inhibition: 99.3% (active)
[2]; [7]
  growth inhibition: -6%
[2]; [8]
  growth inhibition: 99% (active)
[2]; at 50.0 µM
  growth inhibition: 99.3% (active)
[3]; [7]
  growth inhibition: 25%
[3]; [8]
  growth inhibition: 99% (active)
[3]; at 50.0 µM
  growth inhibition: 98.7% (active)
[4]; [7]
  growth inhibition: 17%
[4]; [8]
  growth inhibition: 99% (active)
[4]; at 50.0 µM
  growth inhibition: 97.7% (active)
[5]; [7]
  growth inhibition: 13%
[5]; [8]
  growth inhibition: 99% (active)
[5]; at 50.0 µM
  growth inhibition: 99.4% (active)
[6]; [7]
  growth inhibition: 23%
[6]; [8]
  growth inhibition: 99% (active)
[6]; at 50.0 µM
  growth inhibition: 98.7% (active)

## O=[N+]([O-])C(=C(Nc1ccccc1)Nc1ccccc1)C(Cl)=C(Cl)Cl
[1]; [7]
  growth inhibition: 97% (active)
[1]; [8]
  growth inhibition: 100% (active)
[1]; at 50.0 µM
  growth inhibition: 89.2% (active)
[2]; [7]
  growth inhibition: 98% (active)
[2]; [8]
  growth inhibition: 100% (active)
[2]; at 50.0 µM
  growth inhibition: 93% (active)
[3]; [7]
  growth inhibition: 92% (active)
[3]; [8]
  growth inhibition: 99% (active)
[3]; at 50.0 µM
  growth inhibition: 89.2% (active)
[4]; [7]
  growth inhibition: 91% (active)
[4]; [8]
  growth inhibition: 100% (active)
[4]; at 50.0 µM
  growth inhibition: 90.7% (active)
[5]; [7]
  growth inhibition: 94% (active)
[5]; [8]
  growth inhibition: 100% (active)
[5]; at 50.0 µM
  growth inhibition: 91.5% (active)
[6]; [7]
  growth inhibition: 99% (active)
[6]; [8]
  growth inhibition: 100% (active)
[6]; at 50.0 µM
  growth inhibition: 85.7% (active)

## Cc1ccc(N2C(=O)CSC2=S)cc1Br
[1]; [7]
  growth inhibition: 7%
[1]; [8]
  growth inhibition: 46%
[1]; at 50.0 µM
  growth inhibition: 95.1% (active)
[2]; [7]
  growth inhibition: 3%
[2]; [8]
  growth inhibition: 11%
[2]; at 50.0 µM
  growth inhibition: 93% (active)
[3]; [7]
  growth inhibition: 4%
[3]; [8]
  growth inhibition: 49%
[3]; at 50.0 µM
  growth inhibition: 94.9% (active)
[4]; [7]
  growth inhibition: -1%
[4]; [8]
  growth inhibition: -11%
[4]; at 50.0 µM
  growth inhibition: 31.9%
[5]; [7]
  growth inhibition: -2%
[5]; [8]
  growth inhibition: 24%
[5]; at 50.0 µM
  growth inhibition: 77.5% (active)
[6]; [7]
  growth inhibition: 3%
[6]; [8]
  growth inhibition: 64%
[6]; at 50.0 µM
  growth inhibition: 95.2% (active)

## COc1ccc(/C=N/NS(=O)(=O)c2ccc(C)cc2)cc1
[1]; [7]
  growth inhibition: 13%
[1]; [8]
  growth inhibition: 83% (active)
[1]; at 50.0 µM
  growth inhibition: 94.2% (active)
[2]; [7]
  growth inhibition: -5%
[2]; [8]
  growth inhibition: 97% (active)
[2]; at 50.0 µM
  growth inhibition: 67.9%
[3]; [7]
  growth inhibition: 6%
[3]; [8]
  growth inhibition: 98% (active)
[3]; at 50.0 µM
  growth inhibition: 91.7% (active)
[4]; [7]
  growth inhibition: 18%
[4]; [8]
  growth inhibition: 96% (active)
[4]; at 50.0 µM
  growth inhibition: 45.4%
[5]; [7]
  growth inhibition: 23%
[5]; [8]
  growth inhibition: 94% (active)
[5]; at 50.0 µM
  growth inhibition: 46.3%
[6]; [7]
  growth inhibition: 46%
[6]; [8]
  growth inhibition: 98% (active)
[6]; at 50.0 µM
  growth inhibition: 97.3% (active)
